Data taken from PubChem BioAssay AID1259418 (Broad Institute, 2018).
About 840 (25%) of roughly 3,400 compounds were called active. About 11% were inconclusive and are not listed.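 Rule for the calls: active = fitted half-maximal concentration of signal decrease at or below twice the sample's top tested concentration; inconclusive = flat curve between -70 and -30 percent, or poor fit; inactive = flat within 30 percent, signal rise, or potency above limit.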 These entries were drawn from the full list. Results with a measured potency or affinity are listed apart.

assay: T. gondii growth inhibition with IFN-gamma, dose response, cell-based, ME49Luc, HeLa, luciferase, 72 h (AID 1259418); settings: T. gondii ME49Luc in IFN-y HeLa, hits give low values, -100% = high-dose IFN-γ control wells; at 19.5 µM unless noted

Structure (SMILES) | max activity
COc1ccc(-c2nc(N3CCN(c4ccc(C)cc4C)CC3)c3ccccc3n2)cc1 | -12.6% [at 0.16 µM] (inactive)
COc1ccc(CC(=O)Nc2ccc(-c3nc(-c4cc(C)ccc4C)co3)cc2)cc1 | 17.8% [at 0.16 µM] (inactive)
COc1ccc(NC(=O)N2CC[C@@H]3[C@H]2c2cc(C4=CCCCC4)ccc2N(C)[C@H]3CO)cc1 | 18.9% [at 0.3 µM] (inactive)
CN1c2ccc(C3=CCCCC3)cc2[C@@H]2[C@@H](CCN2C(=O)C2CCOCC2)[C@H]1CO | 43.9% (inactive)
Cc1ccc(-c2coc(-c3ccc(NC(=O)C(C)C)cc3)n2)cc1 | 38.3% (inactive)
COc1ccc(C)cc1NC(=O)Nc1ccc(-c2nc(-c3cc(C)ccc3C)co2)cc1 | 9.85% [at 0.35 µM] (inactive)
Cc1cc(C)c2c(=O)n(Cc3nc(-c4cccc(Cl)c4)oc3C)c(=O)n(-c3ccccc3)c2n1 | -9.3% [at 0.16 µM] (inactive)
COc1ccccc1CNC(=O)CC1N=C2c3ccccc3N=C(SCc3ccccc3F)N2C1=O (configuration not stated) | 21.2% [at 1.35 µM] (inactive)
O=C(Cc1cccc(F)c1)Nc1ccc2c(c1)CCC(=O)N2 | -7.77% (inactive)
O=C(C[C@@H]1CC[C@@H]2[C@H](COC[C@@H](O)CN2C(=O)Nc2cc(Cl)cc(Cl)c2)O1)N1CCOCC1 | 20.4% (inactive)
COCCO[C@H]1CCN(Cc2c(C)noc2C)[C@H]1Cc1ccccc1 | 11.4% (inactive)
Cc1ccc(-c2coc(-c3ccc(NC(=O)Cc4cccs4)cc3)n2)c(C)c1 | 116% (inactive)
COc1cc(OC)cc(C(=O)Nc2ccc(-c3nc(-c4ccccc4)co3)cc2)c1 | -34% [at 1.35 µM] (inactive)
O=S(=O)(c1cccc(F)c1)N1CC[C@@H]2[C@H]1c1cc(C#Cc3ccccc3F)ccc1N[C@@H]2CO | 6.78% [at 0.3 µM] (inactive)
Cc1ccc(S(=O)(=O)N2CC[C@@H]3[C@H](CO)Nc4ccc(-c5cccc(C(=O)N(C)C)c5)cc4[C@@H]32)cc1 | 26.4% [at 5 µM] (inactive)
O=C(c1ccc2c(c1)OCO2)N1CC[C@@H]2[C@H]1c1cc(C#Cc3ccccc3)ccc1N[C@@H]2CO | 33.7% [at 10 µM] (inactive)
COc1ccccc1-c1ccc2c(c1)[C@H]1[C@H](CCN1S(=O)(=O)c1ccc(C)cc1)[C@@H](CO)N2 | 38.9% (inactive)
N#Cc1cccc(-c2ccc3c(c2)[C@H]2[C@H](CCN2C(=O)c2ccccc2F)[C@@H](CO)N3)c1 | 16.6% [at 10 µM] (inactive)
Cc1ccc(S(=O)(=O)N2CC[C@@H]3[C@@H](CO)Nc4ccc(-c5cccc(C(=O)N(C)C)c5)cc4[C@@H]32)cc1 | 30.1% [at 10 µM] (inactive)
COc1ccccc1-c1ccc2c(c1)[C@@H]1[C@@H](CCN1S(=O)(=O)c1ccc(C)cc1)[C@H](CO)N2 | 39.6% [at 5 µM] (inactive)
Clc1ccc(-c2nc(N3CCCc4ccccc43)c3ccccc3n2)cc1 | 10.7% [at 0.35 µM] (inactive)
Cc1nc(-c2cc(S(=O)(=O)N3CCCCC3C)c(C)s2)sc1C (configuration not stated) | -14.7% [at 5 µM] (inactive)
Cc1nc(-c2ccc(F)cc2)sc1-c1ccc(SCc2cccc(C(F)(F)F)c2)nn1 | -7.18% [at 0.16 µM] (inactive)
Cc1cccc(-c2nc(Cn3nnc(-c4nc(-c5ccc(Cl)c(F)c5)no4)c3C)c(C)o2)c1 | 6.89% (inactive)

Structure (SMILES) | max activity
COc1ccc2c(c1)NC1(CCN(C(=O)Cc3cccs3)CC1)c1cccn1-2 | -16.4% [at 10 µM] (inactive)
COc1cccc(-c2nc3c(s2)CN(S(=O)(=O)c2ccc(Cl)cc2)CC3)c1 | -9.55% [at 0.16 µM] (inactive)
Cc1ccc(C)c(-c2coc(-c3ccc(NC(=O)c4sccc4C)cc3)n2)c1 | 16.8% [at 10 µM] (inactive)
Cc1nc(CCNC(=O)[C@H]2CCCN2C(=O)c2ccccc2Cl)cs1 | 13.6% [at 0.35 µM] (inactive)
Cc1oc(-c2cccc(Cl)c2)nc1Cn1nnc(-c2nc(-c3ccc(F)cc3)no2)c1C | -12.5% [at 0.16 µM] (inactive)
CCOc1ccc(NC(=O)N2CCN(Cc3nc(-c4ccc(OCC)cc4)oc3C)CC2)cc1 | 8.47% [at 5 µM] (inactive)
CCOc1ccc(-c2nc(CN3CCN(C(=O)Nc4ccccc4CC)CC3)c(C)o2)cc1 | 11.7% [at 2.6 µM] (inactive)
CCOc1ccc(NC(=O)N2CCN(Cc3nc(-c4ccc(C)cc4)oc3C)CC2)cc1 | 18.7% [at 2.6 µM] (inactive)
COc1ccc(OC)c(NC(=O)N2CCN(Cc3nc(-c4cccc(Cl)c4)oc3C)CC2)c1 | 24.8% [at 5 µM] (inactive)
CCOc1ccc(-c2nc(CN3CCN(C(=O)Nc4cc(C)cc(C)c4)CC3)c(C)o2)cc1 | -7.26% [at 0.16 µM] (inactive)
CCOc1ccc(-c2nc(CN3CCN(C(=O)Nc4ccc(CC)cc4)CC3)c(C)o2)cc1 | 8.87% [at 1.35 µM] (inactive)
CCOc1ccc(-c2nc(CN3CCN(C(=O)Nc4ccccc4OCC)CC3)c(C)o2)cc1 | 16% (inactive)
CCOc1ccc(-c2nc(CN3CCN(C(=O)Nc4ccc(C)cc4)CC3)c(C)o2)cc1 | -22.9% (inactive)
Cc1ccc(NC(=O)COc2nc(C)nc3ccccc23)c(Br)c1 | 23.6% (inactive)
COC(=O)c1cc(Cl)ccc1NC(=O)COc1nc(C)nc2ccccc12 | 15.7% [at 0.16 µM] (inactive)
Cc1[nH]c2ccccc2c1C(=O)C(=O)NC1CC(=O)N(c2ccccc2)C1 (configuration not stated) | 12.7% [at 2.6 µM] (inactive)
Cc1nc(CCNC(=O)C2CCN(S(=O)(=O)c3cnn(C(F)F)c3C)CC2)cs1 | 8.74% [at 0.68 µM] (inactive)
Cc1ccoc1C(=O)N1CC[C@H]2CO[C@@H](CN3CCN(C)CC3)[C@@H]2C1 | 14.9% (inactive)
COc1cc(OC)c(NC(=O)COc2nc(C)nc3ccccc23)cc1Cl | 39.9% (inactive)
CCc1nc(OCC(=O)Nc2ccccc2OC)c2ccccc2n1 | 14.6% [at 0.35 µM] (inactive)
CSc1cccc(NC(=O)COc2nc(C)nc3ccccc23)c1 | 16.7% [at 5 µM] (inactive)
CCOc1ccc(-c2nc(CN3CCN(C(=O)Nc4cccc(C)c4)CC3)c(C)o2)cc1 | 6.07% (inactive)
CCOc1ccc(-c2nc(CN3CCN(C(=O)Nc4ccc(C)c(Cl)c4)CC3)c(C)o2)cc1 | 18% [at 0.16 µM] (inactive)
CCOc1ccc(-c2nc(CN3CCN(C(=O)Nc4ccccc4Cl)CC3)c(C)o2)cc1 | 227% (inactive)

Structure (SMILES) | max activity
Cc1ccc(-c2nc(CN3CCN(C(=O)Nc4ccc(C)cc4Cl)CC3)c(C)o2)cc1 | 13.8% [at 2.6 µM] (inactive)
Cc1ccc(C(=O)Nc2c(C(=O)N3CCN(c4ncccn4)CC3)[nH]c3ccccc23)cc1 | 15.6% [at 0.68 µM] (inactive)
COc1cccc(CNC(=O)COc2nc(C)nc3ccccc23)c1OC | 25.6% (inactive)
COc1ccc(-c2nc(Nc3cc(C)cc(C)c3)c3ccccc3n2)cc1 | -19.1% [at 0.35 µM] (inactive)
Brc1ccc(Nc2c3ccccc3nc3ccccc23)cc1 | 36.4% [at 5 µM] (inactive)
CN1CCN(C(=O)c2nn(C)c3c2CCN(S(C)(=O)=O)C3)CC1 | 18.7% [at 10 µM] (inactive)
O=C(Cc1ccccn1)N1CC(=O)N2[C@H](C1)[C@@H](c1ccc(C#CCC3CCCC3)cc1)[C@@H]2CO | 6.79% [at 0.3 µM] (inactive)
Cc1ccc(-c2coc(-c3ccc(NC(=O)NCc4cccc(F)c4)cc3)n2)c(C)c1 | 17.3% (inactive)
Cc1ccc(C)c(-c2coc(-c3ccc(NC(=O)Nc4ccccc4F)cc3)n2)c1 | -23.6% [at 0.16 µM] (inactive)
Cc1ccc(-c2coc(-c3ccc(NS(=O)(=O)c4cccc(Cl)c4)cc3)n2)cc1C | -24.2% [at 0.35 µM] (inactive)
CCc1c(C)sc2c1CCN(Cc1nc(-c3cccc(C)c3)oc1C)C2c1ccccc1 (configuration not stated) | 5.74% [at 10 µM] (inactive)
COc1ccc(CCNC(=O)CC2Nc3c4ccccc4nc(=S)n3C2=O)cc1OC (configuration not stated) | 17% [at 0.16 µM] (inactive)
CCc1ccc2c(c1)cc(S(=O)(=O)c1ccccc1)c(=O)n2CC(=O)NCc1ccc(F)cc1 | 15.5% (inactive)
Cc1ccc(C(=O)Nc2ccc(-c3nc(-c4ccc(C)cc4)co3)cc2)cc1 | 113% [at 10 µM] (inactive)
O=C(CCn1nnc2cc(-c3noc(-c4cccc5[nH]ccc45)n3)ccc21)N1CCCC1 | 43% (inactive)
O=C1CCc2cc(S(=O)(=O)Nc3ccc4c(c3)OCCO4)cc3c2N1CCC3 | -30% [at 0.16 µM] (inactive)
Cc1cccc(C)c1NS(=O)(=O)c1cc2c3c(c1)CCC(=O)N3CCC2 | -22% (inactive)
COc1ccc(CNS(=O)(=O)c2cc3c4c(c2)CCC(=O)N4CCC3)cc1 | -13.1% [at 10 µM] (inactive)
O=C1CCc2cc(S(=O)(=O)NCc3ccc4c(c3)OCO4)cc3c2N1CCC3 | -19.9% [at 2.6 µM] (inactive)
Cc1ccc(NS(=O)(=O)c2cc3c4c(c2)CCC(=O)N4CCC3)cc1C | -11.9% (inactive)
Cc1cc(C)c(NS(=O)(=O)c2cc3c4c(c2)CCC(=O)N4CCC3)c(C)c1 | 8.39% (inactive)
Cc1ccc(NS(=O)(=O)c2cc3c4c(c2)CCC(=O)N4CCC3)c(C)c1 | 4.48% [at 2.6 µM] (inactive)
CCOc1cccc(-c2noc(-c3nnn(Cc4nc(-c5ccccc5)oc4C)c3C)n2)c1 | 8.01% (inactive)
COc1ccc(-c2nc3c(s2)CN(S(=O)(=O)c2cccc(Cl)c2)CC3)cc1 | -9.33% [at 2.6 µM] (inactive)
